# Mdm2-MdmX inh: inhibitors of human Mdm2/MdmX interaction; O15151+Q00987; inhibition, % at 8 µM; AID 485346; SaOS-2 split-luciferase Mdm2/MdmX complementation, luminescence; 330,000 tested, 3% active;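 active = inhibition of at least 50% at 8 µM in the primary screen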
# Gli-Sufu block: Gli-Sufu pathway antagonism; Sufu-KO-LIGHT fibroblasts, Gli luciferase reporter luminescence; inhibition, % at 5 µM; 340,000 tested, 0.74% active; AID 588413;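 active = inhibition above about 55%, limit read from the data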;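 note: 0% = DMSO-treated cells and 100% = wells with medium but no cells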
# Beta apoptosis: blocks beta cell apoptosis. INS-1E cytokine-induced death, ATP luminescence, 48 h; percent of positive-control rescue, neutral wells zero. protection from apoptosis, % (no concentration beside the values). 300,000 tested, 0.8% active;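 active = Every replicate reaches about 75%, or at least half do and their mean reaches it too, limit read from the data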;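 note: 0% = cytokine-treated negative control wells and 100% = positive control rescue; higher means more ATP so stronger rescue from cytokine killing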
# PAX8 reporter: inhibitors of PAX8 transcriptional activity in RMG-I cells | RMG-I TPO-luciferase reporter, SteadyGlo, 24 h | inhibition, % at 12.6 µM | 360,000 tested, 1.2% active | AID 652154;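 active = mean replicate inhibition at least 60% with every replicate also reaching 60%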;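 note: luciferase light reporting Pax8 driven TPO promoter activity; plate controls were median of neutral control wells for no effect and mitoxantrone controls for full effect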
# CSC inhib: blocks cancer stem cells; cancer stem cell-like cells viability, luminescence; inhibition, % at 7.5 µM; 300,000 tested, 1.1% active; AID 2717; in the data active = inhibition above about 75%; tested in HMLE shEcad cells
# Shn3 3UTR inh: inhibitors of Schnurri-3 3'UTR reporter in osteoblasts. inhibition, % at 12.5 µM. Clone20 osteoblast Shn3 3'UTR firefly luciferase, 24 h. 360,000 tested, 0.52% active;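 active = mean inhibition of at least 75% with every replicate also reaching 75%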;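 note: 0% = median of neutral control wells and 100% = pilot-screen positive control compound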
# Mdm2 MdmX conf: human Mdm2/MdmX binding inhibition, confirmed; AID 489028; 10,000 tested, 55% active; inhibition, % at 8 µM; shares compounds with Mdm2-MdmX inh; luminescent assay; in the data active = inhibition above about 40%
# FLuc counter: counter-screen for Mdm2/MdmX inhibitors: full-length luciferase. shares compounds with Mdm2-MdmX inh. SaOS-2 full-length luciferase counterscreen, luminescence. inhibition, % at 8 µM. 6,200 tested, 77% active;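 active = mean inhibition at 8 µM reaching about 37%, which flags the compound as non-specific, limit read from the data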;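 note: p53-null SaOS-2 cells with luciferase driven by a doxycycline-inducible promoter; compound on cells about two nights before reading with doxycycline added after day one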
# The depositor's hits bear a star; ? = inconclusive; / = no result shown. Rows were chosen to be rich in hits. Some 4% of all compounds tested hit in one or more screens of this group.
SMILES,Mdm2-MdmX inh,Gli-Sufu block,Beta apoptosis,PAX8 reporter,CSC inhib,Shn3 3UTR inh,Mdm2 MdmX conf,FLuc counter
Cc1cccc(-n2cc(-c3ccccc3)c3c(N4CCOCC4)ncnc32)c1,67*,13,17,68*,105*,25,55*,72*
O=C(CSc1nc(-c2ccco2)cc(C(F)(F)F)n1)Nc1ccc2c(c1)CCC2,52*,3,0,/,51,12,61*,45*
COc1ccc(/C=C2/Sc3ccc(C(=O)NCCN4CCCCCC4)cc3NC2=O)cc1,100*,0,/,9,-12,53,88*,6
Cc1ccc(S(=O)(=O)Nc2cccc(C(=O)NCc3cccnc3)c2)cc1F,51*,4,20,31,59,7,76*,62*
CCOc1ccc2nc3cc(NCc4ccc(OC)cc4)ccc3c(N)c2c1,97*,64*,28,/,121*,?,85*,15
COc1nc(Nc2nc3ccccc3c(=O)[nH]2)nc2ccc(C)cc12,65*,63*,97*,76*,125*,52,43*,76*
O=C(Cn1cnc2sc(-c3ccccc3)cc2c1=O)NCc1ccccc1,77*,-8,/,/,/,0,56*,56*
O=c1c2c3nc4ccccc4nc3n(/N=C/c3ccccn3)c2ncn1-c1ccccc1,74*,-16,-6,-1,35,29,49*,55*
COC(=O)c1ccc(-n2nnnc2SCC(=O)Nc2cc(OC)ccc2OC)cc1,-9,-4,3,/,-13,6,/,/
CCOC(=O)/C=c1\s/c(=C\c2c(OC)ccc3ccccc23)c(=O)n1CC(=O)NCC1CCCO1 (stereo not given),63*,12,32,/,57,2,65*,77*
COc1ccc2cc(C(=O)/C=C/c3cc(OC)c(OC)c(OC)c3)ccc2c1,75*,13,-6,28,46,20,54*,78*
C[C@@H]1CN([C@H](C)CO)C(=O)c2cccc(NS(=O)(=O)c3ccc(F)cc3)c2O[C@H]1CN(C)S(=O)(=O)c1ccc(F)cc1,/,/,/,-42,/,/,/,/
CCOc1ccc(NS(=O)(=O)c2ccc(NC(=S)NC(C)=O)cc2)cc1,-25,12,2,3,-4,13,/,/
OC(c1ccccc1)(c1ccccc1)C1CCN(CCCOc2cc(F)cc(F)c2)CC1,/,/,/,-2,/,/,/,/
Cc1cc(C)cc(OCC(=O)Nc2ccccc2C(=O)NCc2ccco2)c1,-1,1,10,2,-12,15,/,/
CC1(C)N=C(SCC(=O)Nc2ccc(Cl)cc2)C(c2ccc(Cl)cc2)=N1,56*,9,-17,-14,39,26,13,/
COc1ccc(S(=O)(=O)N[C@@H]2C=C[C@@H](CC(=O)NCc3ccccc3F)O[C@H]2CO)cc1,/,/,/,-19,/,/,/,/
CO[C@@H]1CC[C@H]2CCOc3ccc(C#N)cc3C(=O)N(C)[C@H](C)C(=O)N(C)C[C@H]1O2,/,/,/,-11,/,/,/,/
COc1ccc(/C=C/C(=O)NCCCc2ccccc2)cc1,-12,-4,-2,20,-10,-5,/,/
COc1ccc(CCNC(=O)/C=C/c2ccc3ccccc3n2)cc1OC,58*,14,/,77*,64,-12,69*,54*
COc1cc(OC)c2cc(C(=O)N/N=C/c3ccccc3O)[nH]c2c1,73*,26,85*,18,71,89*,68*,38*
CCOc1ccc(C(=O)Nc2ccc(NC(=O)c3ccco3)c(Cl)c2)cc1Cl,62*,-21,6,/,11,18,49*,94*
CO[C@H]1CN(C)C(=O)c2ccc(NS(C)(=O)=O)cc2OC[C@@H](C)N(Cc2nccs2)C[C@H]1C,/,/,/,-1,/,/,/,/
CCCC#Cc1ccc2c(c1)O[C@H](CN(C)C(=O)CN(C)C)[C@@H](C)CN([C@@H](C)CO)S2(=O)=O,/,/,/,0,/,/,/,/
COc1ccc(OC)c2sc(N(CCCN(C)C)C(=O)c3ccc(S(=O)(=O)N4CCc5ccccc5C4)cc3)nc12,99*,/,100*,/,101*,/,100*,1
SMILES,Mdm2-MdmX inh,Gli-Sufu block,Beta apoptosis,PAX8 reporter,CSC inhib,Shn3 3UTR inh,Mdm2 MdmX conf,FLuc counter
CC(Cl)C(=O)Nc1cc(C(C)(C)C)nn1-c1ccccc1 (stereo not given),18,-1,/,-3,-3,-1,/,/
C[C@@H]1CN([C@@H](C)CO)C(=O)c2cc(NC(=O)Nc3ccc(C(F)(F)F)cc3)ccc2O[C@@H]1CN(C)C(=O)Nc1ccccc1,/,/,/,4,/,/,/,/
CN1C(=O)c2cc(NC(=O)c3ccc(F)cc3)ccc2OC[C@H]2O[C@H](CC(=O)O)CC[C@H]21,/,/,/,5,/,/,/,/
COc1ccc2c(c1)c1nc3ccccc3nc1n2Cc1ccc(OC(C)C)c(OC)c1,-19,-1,-2,11,15,16,/,/
COCC(=O)Nc1ccc2c(c1)[C@H]1C[C@@H](CC(=O)N3CCCCC3)O[C@H](CO)[C@H]1O2,/,/,/,9,/,/,/,/
N#Cc1ccc(-c2ccc3c(c2)[C@@H]2[C@@H](CCN2C(=O)C2CC2)[C@@H](CO)N3)cc1,/,/,/,-1,/,/,/,/
C[C@H](CO)N1C[C@H](C)[C@@H](CN(C)C(=O)Nc2ccc3c(c2)OCO3)Oc2ccc(NC(=O)Cc3cn(C)c4ccccc34)cc2CC1=O,/,/,/,-37,/,/,/,/
CCOc1c(OC)cccc1C1CC(=O)Nc2cc(OC)c(OC)cc21 (stereo not given),12,/,-6,-5,-3,-2,/,/
C[C@@H]1CCCCO[C@@H](CN(C)Cc2ccc(Cl)c(Cl)c2)[C@@H](C)CN([C@H](C)CO)C(=O)c2cc(NC(=O)Nc3ccc(F)cc3)ccc2O1,/,/,/,48,/,/,/,/
Cc1cccc2c1-c1sc(C(=O)NCCCN3CCCC(C)C3)cc1CO2 (stereo not given),67*,26,14,21,12,-4,49*,59*
COc1cccc(S(=O)(=O)Nc2ccc3c(c2)C(=O)N(C)[C@@H]2CC[C@H](CC(=O)O)O[C@@H]2CO3)c1,/,/,/,-2,/,/,/,/
COc1ccccc1-n1cnc2c(c1=O)c1nc3ccccc3nc1n2-c1ccc(C)cc1,55*,-10,1,-7,-2,5,73*,65*
Cc1ccc(S(=O)(=O)Nc2ccc3c(c2)C(=O)N([C@H](C)CO)C[C@H](C)[C@@H](CN(C)C(=O)Nc2cccc4ccccc24)OCCCC[C@H](C)O3)cc1,/,/,/,15,/,/,/,/

# Screening results from PubChem.
